The source of these data is PubChem BioAssay.

For part of these data: Entries with a potency or affinity are not part of this list. The source made the active and inactive calls.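 Rule for the calls, unless noted: active = primary screen activator hit with a dose response curve and TRPC4 channel activation at any tested dose; inactive = no activation, no dose response, or not a primary hit.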

The subject of assay [1] is TRPC4 beta (transient receptor potential cation channel C4), mouse. The assay can be described thus: activators of mouse TRPC4 channel, confirmation, cell-based, Fluo4 calcium, HEK293 TRPC4beta/mu-opioid, duplicates, 10 µM (AID 2426;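 active = fluorescence ratio normalized to control raised more than 50% in primary screen plus both repeat runs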). The settings on record: Fluo4 calcium fluorescence, at 10 µM; stronger effect = higher value.
In assay [2] the test system is transient receptor potential cation channel C4 beta (TRPC4), mouse. As to the kind of experiment: activators of mouse TRPC4 channel, confirmation, cell-based, second round, Fluo4, HEK293 TRPC4beta/mu-opioid, 1 µM (AID 2461;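 active = primary screen active and over 50% activation in each of two duplicate runs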). The settings on record: Fluo4 calcium fluorescence, at 1 µM; stronger effect = higher value.
Assay [3] has as its system TRPC4 (transient receptor potential cation channel C4 beta), mouse. As to the kind of experiment: positive allosteric modulators of mouse TRPC4, confirmation, cell-based, second round, Fluo-4, HEK293 TRPC4beta/mu-opioid, 1 µM (AID 2554;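 active = primary screen hit whose fluorescence ratio, in both repeats, exceeds the weak agonist control mean by 3 SD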). The settings on record: DAMGO EC20, Fluo-4 calcium flux, at 1 µM; stronger effect = higher value. On the technique in general: Calcium assays in cells follow changes in intracellular calcium, usually with a dye or a luminescent sensor.

The subject of assay [4] is TRPC4 beta (transient receptor potential cation channel C4), mouse. The assay can be described thus: positive allosteric modulators of mouse TRPC4, confirmation, cell-based, Fluo-4, HEK293 TRPC4beta/mu-opioid (AID 2555;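 active = primary screen hit whose calcium fluorescence ratio, in both repeats, exceeds the weak agonist control mean by 3 SD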). The settings on record: DAMGO EC20, Fluo-4 calcium flux, at 10 µM; stronger effect = higher value.
Assay [5] has as its target Short transient receptor potential channel 4 (Mus musculus) (UniProt Q9QUQ5). The assay can be described thus: inhibitors of mouse TRPC4 channel, confirmation, cell-based, Fluo4, HEK293 TRPC4beta/mu-opioid (AID 2636;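 active = calcium signal cut by more than 3 SD below the full-agonist control yet still positive, in both repeats and the earlier primary screen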). The settings on record: DAMGO, Fluo4 calcium flux, at 10 µM; stronger effect = higher value.
Assay [6] shares this target. As to the kind of experiment: inhibitors of mouse TRPC4 channel, confirmation, cell-based, second round, Fluo4, HEK293 TRPC4beta/mu-opioid, 1 µM (AID 2637;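 active = calcium signal ratio cut to more than 3 SD under the fully stimulated control mean yet still positive, in both repeats and the primary screen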;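 for inhibition: percent of integrated ratio relative to wells lacking test compound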). The settings on record: Fluo4 calcium flux, DAMGO, at 1 µM; stronger effect = higher value.
Assay [7] has the same target. As to the kind of experiment: mouse TRPC4 channel activators, dose response, cell-based, HEK293 TRPC4/mu-opioid, Fluo-4 calcium (AID 434937).
The target is the same in assay [8]. The assay can be described thus: TRPC4 positive allosteric modulators, dose response, cell-based, HEK293 TRPC4/mu-opioid, Fluo-4 calcium, EC20 DAMGO (AID 434941;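 active = earlier screen potentiator hit that boosts the TRPC4 ion channel at some dose, with a dose response; inactive = no potentiation, no dose response, or not a prior hit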;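 note: calcium entry triggered by an EC20 dose of DAMGO at the co-expressed mu-opioid receptor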).
Assay [9] deals with Short transient receptor potential channel 6 (Mus musculus) (UniProt Q61143). As to the kind of experiment: inhibition of mouse TRPC6 channel, confirmation, selectivity assay for TRPC4 inhibitor project, cell-based, HEK293, membrane potential dye, duplicate (AID 434948;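 active = active in primary screen and both duplicates, each dropping signal beyond three positive-control SD with fluorescence still positive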). The settings on record: HEK293 TRPC6, membrane potential dye fluorescence, at 10 µM, stimulated with maximal-effect acetylcholine; stronger effect = higher value.

The target is the same in assay [10]. The assay can be described thus: activation of mouse TRPC6 channel, confirmation, selectivity assay for TRPC4 activator project, cell-based, HEK293, membrane potential dye, duplicate (AID 434950;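 active = membrane potential signal rise above negative control mean plus 3 SD in both duplicates, also active in the earlier TRPC4 screen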;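 for activation: 0% = buffer only wells and 100% = acetylcholine maximal-effect wells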). The settings on record: HEK293 TRPC6, membrane potential fluorescence, at 10 µM; stronger effect = higher value.
Assay [11] shares this target. As to the kind of experiment: TRPC6 potentiation by TRPC4 potentiator hits, confirmation, selectivity assay for TRPC4 potentiator project, HEK293 cells, membrane potential dye, duplicate (AID 434952;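 active = compound raising the membrane signal above positive-control mean plus 3 SD in both repeats, and a primary screen hit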). The settings on record: HEK293 TRPC6, membrane potential dye fluorescence, at 10 µM, maximal acetylcholine added after compound; stronger effect = higher value.
Assay [12] addresses Short transient receptor potential channel 4 (Mus musculus) (UniProt Q9QUQ5). As to the kind of experiment: calcium flux activators in TRPC4/5HT1a cells, counter-screen for TRPC4 activator project, cell-based, second counter screen, HEK293 TRPC4/5HT1a, Fluo-4 (AID 434977;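 active = calcium signal rise above buffer-control mean plus 5 SD in both duplicates, and also a hit in the primary screen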). The settings on record: Fluo-4 calcium flux, at 10 µM; stronger effect = higher value.
Assay [13] is described as follows: calcium flux inhibitors in TRPC4/5HT1a cells, confirmation, counter-screen for TRPC4 inhibitor project, cell-based, second counter screen, HEK293 TRPC4/5HT1a, Fluo-4 (AID 434978;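 active = primary screen active whose calcium signal fell more than 3 SD beyond the full-serotonin control mean in both duplicate plates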;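 for outcome: serotonin given first at submaximal then at maximal dose after compound preincubation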). The settings on record: Fluo-4 calcium flux, at 10 µM, serotonin added to trigger calcium flux; stronger effect = higher value.
Assay [14] has as its system TRPC4 (mouse), co-expressed with 5HT1a in HEK293. As to the kind of experiment: calcium flux potentiators in TRPC4/5HT1a cells, confirmation, counter-screen for TRPC4 potentiator project, cell-based, second counter screen, HEK293 TRPC4/5HT1a, Fluo-4 (AID 434979;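 active = signal rise over 3 SD above mean of control wells given weak agonist, in both repeats and first screen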). The settings on record: Fluo-4 calcium flux, at 10 µM, serotonin added at its EC20 dose; stronger effect = higher value.

The nature of assay [15]: calcium flux activation in mu-opioid HEK293 cells, confirmation, counter-screen for TRPC4 activator project, cell-based, HEK293 mu-opioid receptor line (AID 449723;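 active = hit in primary screen, with calcium signal over 5 SD above buffer well mean in both duplicates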;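 note: counter screen cells carry the mu-opioid receptor alone and lack TRPC4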). The settings on record: Fluo-4 calcium fluorescence, at 10 µM; stronger effect = higher value.
Assay [16] in a line: calcium flux enhancement in mu-opioid HEK293 cells, confirmation, counter-screen for TRPC4 allosteric potentiator project, cell-based, HEK293 mu-opioid receptor line (AID 449724;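 active = calcium signal rise more than 3 SD above the low-dose agonist control mean, in both duplicate plates and the primary screen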;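 note: HEK293 cells carrying mu-opioid receptor only with no TRPC4 channel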). The settings on record: Fluo-4 calcium flux, at 10 µM, compound added before EC20 DAMGO stimulus; stronger effect = higher value.

Short transient receptor potential channel 6 (Mus musculus), sequence (Q61143 whole entry, looked up): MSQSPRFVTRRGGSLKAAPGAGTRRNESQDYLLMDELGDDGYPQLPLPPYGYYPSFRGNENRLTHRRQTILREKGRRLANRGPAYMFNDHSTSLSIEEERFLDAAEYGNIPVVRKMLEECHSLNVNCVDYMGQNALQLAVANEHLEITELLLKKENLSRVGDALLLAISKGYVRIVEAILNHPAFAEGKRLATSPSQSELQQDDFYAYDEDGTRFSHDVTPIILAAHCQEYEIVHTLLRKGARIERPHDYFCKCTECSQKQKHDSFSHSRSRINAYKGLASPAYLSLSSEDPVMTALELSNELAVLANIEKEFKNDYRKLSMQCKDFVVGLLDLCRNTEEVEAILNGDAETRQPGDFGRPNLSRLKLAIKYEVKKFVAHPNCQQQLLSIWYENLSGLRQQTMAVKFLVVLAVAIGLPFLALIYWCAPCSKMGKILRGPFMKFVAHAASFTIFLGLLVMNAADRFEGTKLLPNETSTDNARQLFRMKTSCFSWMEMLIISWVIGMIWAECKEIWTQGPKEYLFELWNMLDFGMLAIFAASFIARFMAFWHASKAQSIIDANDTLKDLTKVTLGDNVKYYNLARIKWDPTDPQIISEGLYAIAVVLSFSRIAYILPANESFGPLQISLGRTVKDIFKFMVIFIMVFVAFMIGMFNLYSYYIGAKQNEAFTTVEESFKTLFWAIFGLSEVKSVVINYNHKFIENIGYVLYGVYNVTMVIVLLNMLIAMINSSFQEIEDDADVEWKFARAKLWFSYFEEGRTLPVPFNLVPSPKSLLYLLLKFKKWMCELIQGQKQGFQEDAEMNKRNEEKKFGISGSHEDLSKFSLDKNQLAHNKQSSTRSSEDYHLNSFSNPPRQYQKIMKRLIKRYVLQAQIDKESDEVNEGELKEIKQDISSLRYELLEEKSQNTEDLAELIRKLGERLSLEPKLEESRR
Short transient receptor potential channel 4 (Mus musculus), sequence (Q9QUQ5 whole entry, looked up): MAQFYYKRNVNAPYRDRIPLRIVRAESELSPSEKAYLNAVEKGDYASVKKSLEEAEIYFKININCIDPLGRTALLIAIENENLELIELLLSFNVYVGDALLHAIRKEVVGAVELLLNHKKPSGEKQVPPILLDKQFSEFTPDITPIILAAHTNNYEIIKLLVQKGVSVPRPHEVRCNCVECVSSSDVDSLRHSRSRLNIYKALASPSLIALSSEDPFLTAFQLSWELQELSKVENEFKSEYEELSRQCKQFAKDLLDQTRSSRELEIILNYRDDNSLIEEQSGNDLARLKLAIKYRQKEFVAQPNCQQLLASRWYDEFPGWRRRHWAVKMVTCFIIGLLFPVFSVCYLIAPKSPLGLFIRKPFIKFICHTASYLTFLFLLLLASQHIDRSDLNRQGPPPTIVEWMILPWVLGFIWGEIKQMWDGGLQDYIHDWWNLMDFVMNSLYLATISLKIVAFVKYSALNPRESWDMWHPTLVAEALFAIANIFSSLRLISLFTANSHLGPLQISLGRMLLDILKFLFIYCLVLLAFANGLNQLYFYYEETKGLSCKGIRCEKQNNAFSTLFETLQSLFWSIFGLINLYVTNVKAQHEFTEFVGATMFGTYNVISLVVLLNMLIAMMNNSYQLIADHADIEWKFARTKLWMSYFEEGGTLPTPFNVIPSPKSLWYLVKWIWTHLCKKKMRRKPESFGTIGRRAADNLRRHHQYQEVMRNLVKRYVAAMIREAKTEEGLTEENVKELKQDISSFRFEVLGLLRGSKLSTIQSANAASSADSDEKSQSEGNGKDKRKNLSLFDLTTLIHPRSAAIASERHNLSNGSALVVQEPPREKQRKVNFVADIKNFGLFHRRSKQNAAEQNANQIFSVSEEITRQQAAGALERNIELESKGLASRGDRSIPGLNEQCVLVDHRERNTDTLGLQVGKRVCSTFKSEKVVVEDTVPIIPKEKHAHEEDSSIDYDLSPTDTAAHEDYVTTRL

As for `O=C(NCCN1CCOCC1)c1cc2sccc2n1Cc1ccc(F)cc1`, the result in [1], in assay [2], in [3], in [4], in assay [7] and in assay [8] was inactive. Also, the outcome in [9], in assay [10], in assay [11], in assay [12], in assay [14] and in assay [15] was inactive. Besides, the result in assay [16] was inactive. Also, the inhibition in [5] is 74% (active); in assay [6], 49% (active); in [13] it was 33.8% (active).

With `OCC1(Cc2ccccc2)CCCN(Cc2cnn(-c3ccccc3)c2)C1` (stereo not given), the result in [1], in assay [2], in assay [3], in assay [4], in assay [7] and in [8] was inactive. The outcome in assay [9], in assay [10], in [11], in assay [12], in assay [14] and in assay [15] was inactive. The result in [16] was inactive. Besides, the inhibition in [5] was 91% (active); in assay [6] it was 42% (active); in [13], 36.1% (active).

Consider `Fc1ccccc1CNCCC(Cc1ccccc1)c1ccc2c(c1)OCO2` (stereo not given), for which the result in [1], in [2], in assay [3], in [4], in assay [5] and in assay [6] was inactive. The outcome in assay [7], in [8], in assay [9], in assay [11], in assay [12] and in assay [13] was inactive. The result in assay [14], in [15] and in assay [16] was inactive. Moreover, the activation in assay [10] was 48% (active).

Regarding `Cc1cc(C)nc(/N=C(\N)N(Cc2ccccc2)Cc2ccccc2)n1`, the result in [1], in [2], in assay [3], in assay [4], in [6] and in assay [7] was inactive. The result in assay [8], in assay [10], in assay [11], in assay [12], in [14] and in assay [15] was inactive. Also, the result in assay [16] was inactive. In addition, the results for the inhibition in assay [5], in assay [9] and in assay [13] were 97% (active), 30.5% (active) and 41.7% (active), respectively.

As to `Cn1cc(CNCC2CCCO2)c(-c2ccc(Oc3ccccc3)cc2)n1` (stereo not given), the result in assay [1], in assay [2], in assay [3], in assay [4], in assay [6] and in assay [7] was inactive. Moreover, the outcome in [8], in assay [9], in assay [10], in [11], in assay [12] and in assay [14] was inactive. The result in [15] and in [16] was inactive. Further, the inhibition in assay [5] is 92% (active); in assay [13] it was 45.9% (active).

Turning to `Cc1ccccc1OCCn1c(C)nc2ccccc21`, the outcome in assay [1], in [2], in assay [3], in assay [4], in assay [7] and in assay [8] was inactive. Besides, the call in [9], in assay [10], in assay [11], in assay [12], in assay [14] and in assay [15] was inactive. In addition, in assay [16], the outcome was inactive. The inhibition in assay [5] is 36% (active); in assay [6], 57% (active); in [13], 13.3% (active).

Take `CCCCN(CCCC)/C(N)=N/c1nc(C)cc(C)n1`: the outcome in assay [1], in [2], in [3], in [4], in [5] and in [6] was inactive. Further, the result in assay [7], in assay [8], in assay [9], in [10], in [11] and in assay [12] was inactive. The result in assay [14], in [15] and in assay [16] was inactive. Moreover, the inhibition in [13] is 35.1% (active).

With `COCCn1c(SCC(=O)Nc2ccccc2OC)nc2c([nH]c3ccccc32)c1=O`, the outcome in [1], in assay [2], in [3], in [4], in assay [6] and in assay [7] was inactive. The result in assay [8], in assay [9], in assay [10], in [11], in assay [12] and in assay [14] was inactive. The outcome in assay [15] and in assay [16] was inactive. The inhibition in assay [5] is 71% (active); in [13] it was 36.6% (active).

Turning to `CC(/C=C1\SC(=S)N(C(C(=O)O)C(C)C)C1=O)=C\c1ccccc1` (stereo not given), the result in [1], in assay [2], in [3], in [4], in [6] and in assay [7] was inactive. Also, the outcome in assay [8], in assay [9], in assay [10], in [11], in [12] and in assay [14] was inactive. Further, the result in [15] and in assay [16] was inactive. For the same compound, the inhibition is 99% (active) in [5] and 16% (active) in assay [13].

`Cc1cccc(-n2ccnc2CN2CCC(CO)(Cc3ccccc3)CC2)c1`: the result in assay [1], in assay [2], in assay [3], in assay [4], in [6] and in [7] was inactive. In addition, the result in [8], in [9], in assay [10], in assay [11], in [12] and in assay [13] was inactive. Further, the outcome in [14], in assay [15] and in assay [16] was inactive. In addition, the inhibition in assay [5] was 70% (active).

With `O=C(COC(=O)C1CC1)Nc1nc(-c2ccc(F)c(F)c2)cs1`, the result in assay [1], in assay [2], in [3], in assay [4], in assay [6] and in assay [7] was inactive. In addition, the outcome in assay [8], in [9], in [10], in [11], in assay [12] and in assay [14] was inactive. Besides, the outcome in [15] and in assay [16] was inactive. In addition, the inhibition in assay [5] was 70% (active); in assay [13] it was 41.5% (active).

For the compound `Cc1cccc(N2CCN(Cc3ccoc3)CC2)c1C`, the outcome in assay [1], in [2], in assay [3], in assay [4], in assay [6] and in assay [7] was inactive. The outcome in assay [8], in assay [9], in [10], in [11], in assay [12] and in assay [14] was inactive. Besides, the outcome in assay [15] and in assay [16] was inactive. For the same compound, the inhibition was 72% (active) in assay [5] and 25.2% (active) in assay [13].

On to `Clc1ccc2c(c1)-c1nnc(Br)n1-c1ccccc1S2`, for which the result in assay [1], in assay [2], in assay [3], in [4], in assay [6] and in assay [7] was inactive. Further, the result in [8], in assay [9], in assay [10], in [11], in [12] and in [13] was inactive. Besides, the result in assay [14], in assay [15] and in assay [16] was inactive. Moreover, the inhibition in assay [5] is 83% (active).

Turning to `Nc1cc(C(F)(F)F)ccc1Nc1ccccc1`, the result in assay [1], in [2], in assay [3], in [4], in assay [6] and in assay [7] was inactive. Moreover, the result in assay [8], in assay [9], in assay [10], in assay [11], in assay [12] and in assay [14] was inactive. Moreover, the outcome in assay [15] and in assay [16] was inactive. Besides, the results for the inhibition in assay [5] and in assay [13] were 90% (active) and 27.6% (active), respectively.

Consider `COc1ccc(CN(C(=O)c2snc(C(N)=O)c2N)C(CC(C)C)C(=O)NC2CCCCC2)cc1` (stereo not given), for which the outcome in assay [1], in assay [2], in assay [3], in [4], in [6] and in assay [7] was inactive. Further, the result in [8], in assay [9], in [10], in [11], in [12] and in [14] was inactive. Besides, the outcome in assay [15] and in assay [16] was inactive. Besides, the inhibition is 82% (active) in [5] and 30.8% (active) in assay [13].

A word on the inhibition: it is the share of the control response that was lost under treatment.
